From the supplement of paper PMC11732987, “Enantioselective OTUD7B fragment discovery through chemoproteomics screening and high-throughput optimisation” (Communications Chemistry, 2025)

Legend:
Experiment in all cases: log2 ratio of Biotin-Ahx-Ub-VS probe labelling (fragment/DMSO); higher = less target engagement (more negative = stronger competition), active = hit call of the paper (q ≤ 0.05, log2 ratio ≤ -1)
Settings in all cases: compound concentration: 200 uM; treatment time: 3 h
USP19 = biological target: T1, USP19 (UniProt O94966)
T1 sequence (whole entry): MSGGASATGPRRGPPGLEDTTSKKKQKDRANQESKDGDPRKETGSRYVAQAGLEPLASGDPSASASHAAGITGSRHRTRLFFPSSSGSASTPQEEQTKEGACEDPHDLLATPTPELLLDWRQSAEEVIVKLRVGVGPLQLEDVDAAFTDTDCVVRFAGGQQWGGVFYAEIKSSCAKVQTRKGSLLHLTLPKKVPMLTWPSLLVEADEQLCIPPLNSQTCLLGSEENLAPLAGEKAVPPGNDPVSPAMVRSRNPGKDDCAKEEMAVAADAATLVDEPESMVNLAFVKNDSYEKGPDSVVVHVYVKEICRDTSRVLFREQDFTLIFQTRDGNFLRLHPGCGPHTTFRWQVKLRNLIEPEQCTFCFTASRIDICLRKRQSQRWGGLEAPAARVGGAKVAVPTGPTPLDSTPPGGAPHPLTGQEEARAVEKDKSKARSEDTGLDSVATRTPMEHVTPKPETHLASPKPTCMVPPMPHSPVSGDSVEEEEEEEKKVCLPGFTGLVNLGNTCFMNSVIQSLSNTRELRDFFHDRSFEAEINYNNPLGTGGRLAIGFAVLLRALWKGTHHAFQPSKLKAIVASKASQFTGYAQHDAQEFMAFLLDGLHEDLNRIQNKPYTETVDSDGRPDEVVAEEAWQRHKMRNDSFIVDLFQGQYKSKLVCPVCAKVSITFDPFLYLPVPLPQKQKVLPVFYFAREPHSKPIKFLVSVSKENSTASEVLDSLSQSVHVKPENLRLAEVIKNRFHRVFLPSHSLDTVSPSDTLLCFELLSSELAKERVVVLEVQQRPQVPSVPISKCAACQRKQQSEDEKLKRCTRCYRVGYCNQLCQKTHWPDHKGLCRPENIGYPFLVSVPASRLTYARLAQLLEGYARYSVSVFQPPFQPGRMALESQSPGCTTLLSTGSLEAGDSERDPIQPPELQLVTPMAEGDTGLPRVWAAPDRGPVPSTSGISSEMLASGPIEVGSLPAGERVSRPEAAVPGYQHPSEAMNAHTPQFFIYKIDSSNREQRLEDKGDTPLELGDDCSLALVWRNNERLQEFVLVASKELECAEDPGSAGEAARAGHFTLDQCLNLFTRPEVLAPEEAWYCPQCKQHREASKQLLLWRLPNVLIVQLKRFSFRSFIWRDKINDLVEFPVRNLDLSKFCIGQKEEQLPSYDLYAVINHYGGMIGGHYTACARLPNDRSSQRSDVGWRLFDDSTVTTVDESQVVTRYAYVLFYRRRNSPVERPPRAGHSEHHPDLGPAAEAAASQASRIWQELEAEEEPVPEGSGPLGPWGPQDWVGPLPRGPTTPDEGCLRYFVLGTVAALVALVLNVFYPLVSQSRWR
Method in brief: (§1)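 Average log2 ratios of fragment over vehicle were obtained by unpaired t-test from global-median-normalised Spectronaut label-free quantities. Proteins with ≥2 unique peptides were included. HEK293T lysate (495 µg per sample) was treated in triplicate with fragment at 200 µM or vehicle for 3 h, then with Biotin-Ahx-Ub-VS at 0.5 µM final for 1 h, and labelled DUBs were NeutrAvidin-enriched and run by diaPASEF LC-MS/MS.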

USP24 = USP24 (UniProt Q9UPU5)
Method in brief: as §1

USP25 = biological target: T2, USP25 (UniProt Q9UHP3)
T2 sequence (whole entry): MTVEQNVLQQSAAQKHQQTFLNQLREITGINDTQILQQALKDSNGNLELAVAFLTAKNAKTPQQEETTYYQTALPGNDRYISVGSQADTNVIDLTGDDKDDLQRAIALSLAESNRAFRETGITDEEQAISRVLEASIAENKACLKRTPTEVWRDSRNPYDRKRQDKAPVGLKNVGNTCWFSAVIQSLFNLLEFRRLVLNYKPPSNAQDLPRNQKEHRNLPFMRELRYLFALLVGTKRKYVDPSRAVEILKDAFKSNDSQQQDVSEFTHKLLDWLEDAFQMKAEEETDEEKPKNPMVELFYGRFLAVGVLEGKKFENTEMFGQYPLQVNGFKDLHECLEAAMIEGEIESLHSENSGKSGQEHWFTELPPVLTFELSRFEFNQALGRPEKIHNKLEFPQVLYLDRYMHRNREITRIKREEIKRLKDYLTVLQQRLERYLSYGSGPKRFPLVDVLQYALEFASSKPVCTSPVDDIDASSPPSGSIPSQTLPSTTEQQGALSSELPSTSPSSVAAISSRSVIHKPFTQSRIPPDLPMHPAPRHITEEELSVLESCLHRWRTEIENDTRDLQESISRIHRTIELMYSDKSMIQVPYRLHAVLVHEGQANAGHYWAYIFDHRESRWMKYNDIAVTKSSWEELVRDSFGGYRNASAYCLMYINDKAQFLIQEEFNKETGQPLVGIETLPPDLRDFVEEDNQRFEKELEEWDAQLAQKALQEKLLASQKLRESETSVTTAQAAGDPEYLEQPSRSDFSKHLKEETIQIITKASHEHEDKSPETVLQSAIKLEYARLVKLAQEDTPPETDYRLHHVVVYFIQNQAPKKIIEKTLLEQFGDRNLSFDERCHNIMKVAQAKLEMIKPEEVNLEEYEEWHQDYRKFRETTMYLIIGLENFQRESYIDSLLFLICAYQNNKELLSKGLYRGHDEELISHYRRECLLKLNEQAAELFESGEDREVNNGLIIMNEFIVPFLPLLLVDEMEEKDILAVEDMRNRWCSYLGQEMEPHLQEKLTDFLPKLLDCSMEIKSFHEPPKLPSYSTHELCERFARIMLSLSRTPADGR
Method in brief: as §1

USP28 = biological target: T3, USP28 (UniProt Q96RU2)
T3 sequence (whole entry): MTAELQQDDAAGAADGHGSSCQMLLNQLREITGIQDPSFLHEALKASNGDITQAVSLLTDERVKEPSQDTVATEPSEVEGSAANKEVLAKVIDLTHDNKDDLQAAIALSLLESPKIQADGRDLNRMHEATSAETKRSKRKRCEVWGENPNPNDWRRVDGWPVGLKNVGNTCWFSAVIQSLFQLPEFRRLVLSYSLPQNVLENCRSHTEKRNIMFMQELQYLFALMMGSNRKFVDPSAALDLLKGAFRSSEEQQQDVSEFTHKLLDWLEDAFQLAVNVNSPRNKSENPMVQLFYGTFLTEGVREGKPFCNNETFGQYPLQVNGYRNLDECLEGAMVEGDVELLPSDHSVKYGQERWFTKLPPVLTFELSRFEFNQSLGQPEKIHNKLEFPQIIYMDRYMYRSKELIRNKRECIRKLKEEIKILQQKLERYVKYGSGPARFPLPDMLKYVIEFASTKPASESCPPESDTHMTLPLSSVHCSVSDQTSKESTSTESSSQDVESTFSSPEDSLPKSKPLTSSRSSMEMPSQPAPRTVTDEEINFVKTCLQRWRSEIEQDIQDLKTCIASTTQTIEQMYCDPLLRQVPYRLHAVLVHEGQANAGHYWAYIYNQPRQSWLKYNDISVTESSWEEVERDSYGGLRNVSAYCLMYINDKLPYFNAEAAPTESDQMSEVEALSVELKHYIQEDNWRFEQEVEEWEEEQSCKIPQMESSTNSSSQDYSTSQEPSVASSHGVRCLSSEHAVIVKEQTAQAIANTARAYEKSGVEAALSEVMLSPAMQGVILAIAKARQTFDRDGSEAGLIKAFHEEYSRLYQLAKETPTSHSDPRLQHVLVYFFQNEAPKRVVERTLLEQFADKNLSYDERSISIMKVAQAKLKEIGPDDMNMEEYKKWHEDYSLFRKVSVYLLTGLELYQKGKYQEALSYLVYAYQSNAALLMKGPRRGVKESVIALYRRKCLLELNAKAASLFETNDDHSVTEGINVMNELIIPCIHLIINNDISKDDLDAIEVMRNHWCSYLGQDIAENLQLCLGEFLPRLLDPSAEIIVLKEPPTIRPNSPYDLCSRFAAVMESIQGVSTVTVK
Method in brief: as §1

Measured: log2 ratio of Biotin-Ahx-Ub-VS probe labelling

Chain of USP24 (Q9UPU5 whole entry): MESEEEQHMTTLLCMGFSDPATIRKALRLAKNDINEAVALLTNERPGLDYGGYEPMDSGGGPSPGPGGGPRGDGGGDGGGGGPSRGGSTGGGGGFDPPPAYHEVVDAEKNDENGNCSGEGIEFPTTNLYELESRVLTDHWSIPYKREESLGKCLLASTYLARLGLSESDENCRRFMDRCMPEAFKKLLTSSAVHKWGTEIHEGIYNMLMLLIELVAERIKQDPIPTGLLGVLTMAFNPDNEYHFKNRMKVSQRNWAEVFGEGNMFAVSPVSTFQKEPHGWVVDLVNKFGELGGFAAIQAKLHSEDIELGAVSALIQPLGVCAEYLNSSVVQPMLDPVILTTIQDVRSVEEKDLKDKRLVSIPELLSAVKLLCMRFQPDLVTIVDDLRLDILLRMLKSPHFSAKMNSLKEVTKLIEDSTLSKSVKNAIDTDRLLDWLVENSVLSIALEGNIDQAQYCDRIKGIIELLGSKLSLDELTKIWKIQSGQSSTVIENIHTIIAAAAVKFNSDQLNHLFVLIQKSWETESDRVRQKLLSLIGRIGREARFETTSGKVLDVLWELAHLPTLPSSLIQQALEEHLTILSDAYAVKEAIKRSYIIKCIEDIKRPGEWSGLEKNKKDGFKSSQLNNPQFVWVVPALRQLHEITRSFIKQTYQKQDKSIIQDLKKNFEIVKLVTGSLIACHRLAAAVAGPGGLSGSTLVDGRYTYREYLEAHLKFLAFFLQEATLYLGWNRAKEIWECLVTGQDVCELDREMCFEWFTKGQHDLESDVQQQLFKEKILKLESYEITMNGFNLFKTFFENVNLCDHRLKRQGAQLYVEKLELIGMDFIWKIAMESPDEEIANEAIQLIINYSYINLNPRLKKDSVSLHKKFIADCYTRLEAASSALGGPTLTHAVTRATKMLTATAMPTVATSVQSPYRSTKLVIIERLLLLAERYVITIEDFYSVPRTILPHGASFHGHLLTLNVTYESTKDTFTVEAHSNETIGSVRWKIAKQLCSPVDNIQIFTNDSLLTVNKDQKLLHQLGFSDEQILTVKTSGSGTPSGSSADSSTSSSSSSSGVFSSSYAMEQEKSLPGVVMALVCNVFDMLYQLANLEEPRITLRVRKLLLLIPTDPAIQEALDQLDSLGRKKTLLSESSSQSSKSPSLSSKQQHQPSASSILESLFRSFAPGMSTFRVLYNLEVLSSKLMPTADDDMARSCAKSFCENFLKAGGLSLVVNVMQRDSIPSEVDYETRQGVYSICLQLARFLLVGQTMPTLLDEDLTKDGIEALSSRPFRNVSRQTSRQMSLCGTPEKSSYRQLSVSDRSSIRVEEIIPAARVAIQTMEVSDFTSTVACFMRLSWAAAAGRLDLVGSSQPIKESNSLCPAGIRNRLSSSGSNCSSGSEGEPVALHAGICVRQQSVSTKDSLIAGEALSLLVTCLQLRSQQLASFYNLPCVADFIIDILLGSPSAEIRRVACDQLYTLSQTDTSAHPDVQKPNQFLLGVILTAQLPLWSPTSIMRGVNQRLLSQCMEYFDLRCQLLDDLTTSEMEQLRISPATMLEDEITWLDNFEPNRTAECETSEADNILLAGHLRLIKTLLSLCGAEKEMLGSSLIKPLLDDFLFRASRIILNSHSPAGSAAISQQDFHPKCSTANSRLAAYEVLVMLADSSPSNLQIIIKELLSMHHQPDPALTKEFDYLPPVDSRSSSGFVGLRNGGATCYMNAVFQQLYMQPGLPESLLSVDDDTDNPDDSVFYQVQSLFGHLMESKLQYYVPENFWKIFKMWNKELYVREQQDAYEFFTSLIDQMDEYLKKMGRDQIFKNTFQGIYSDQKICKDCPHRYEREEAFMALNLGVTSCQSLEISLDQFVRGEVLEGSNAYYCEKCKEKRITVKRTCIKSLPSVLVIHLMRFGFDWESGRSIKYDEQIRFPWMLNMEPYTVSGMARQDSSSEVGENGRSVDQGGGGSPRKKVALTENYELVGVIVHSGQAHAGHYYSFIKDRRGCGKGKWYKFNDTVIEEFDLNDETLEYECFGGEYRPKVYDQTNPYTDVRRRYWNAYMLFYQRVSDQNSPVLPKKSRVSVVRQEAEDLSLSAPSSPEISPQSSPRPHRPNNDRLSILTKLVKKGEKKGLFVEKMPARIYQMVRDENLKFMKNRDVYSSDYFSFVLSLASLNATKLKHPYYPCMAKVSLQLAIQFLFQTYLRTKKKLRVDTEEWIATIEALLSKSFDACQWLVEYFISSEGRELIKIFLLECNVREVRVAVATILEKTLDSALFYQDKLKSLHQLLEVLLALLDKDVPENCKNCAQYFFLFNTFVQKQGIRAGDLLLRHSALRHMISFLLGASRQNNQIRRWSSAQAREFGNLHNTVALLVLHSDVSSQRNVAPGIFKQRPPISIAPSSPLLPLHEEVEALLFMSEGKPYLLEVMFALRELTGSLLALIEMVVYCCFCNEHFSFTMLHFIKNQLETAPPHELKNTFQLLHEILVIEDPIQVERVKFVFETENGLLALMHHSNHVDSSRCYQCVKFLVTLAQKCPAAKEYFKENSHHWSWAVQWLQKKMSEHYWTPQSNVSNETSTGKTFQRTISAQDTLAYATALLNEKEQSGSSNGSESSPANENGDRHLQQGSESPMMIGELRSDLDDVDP

Cc1ccc(CN(C)C(=O)CCl)o1
inactive: USP19 -0.241 | USP24 -0.411 | USP25 -0.156 | USP28 -0.465
